Source: the supplement of paper PMC3334620
The full ranking holds about 33,000 sequences; the median of “E-score (-0.5 to 0.5)” is about -0.01, and the highest 2% start at about 0.26. Only a selection was taken, and the highest values are over-represented in it overall.

target: Ste12 (UniProt P13574); assay: PBM E-score (8-mer binding enrichment) (E-score (-0.5 to 0.5)); higher = stronger / more preferred TF binding; conditions: protein concentration: 200 nM; construct: GST-DNA-binding domain
Protocol: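 Universal 'all 10-mer' protein binding microarrays (Agilent AMADID 015681) probed with GST-tagged S. cerevisiae TFs (full-length or DBD) made by in vitro transcription/translation (PURExpress), about 100-200 nM. Bound TF was detected with fluorescent anti-GST. Each ungapped 8-mer (which stands for itself and its reverse complement) is scored by the PBM enrichment score (E-score), a modified Wilcoxon-Mann-Whitney statistic from -0.5 to +0.5, computed with the Universal PBM Analysis Suite. Scale: above 0.35 generally sequence-specific binding.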

UniProt P13574, sequence (P13574 whole entry, the tested form may be a part): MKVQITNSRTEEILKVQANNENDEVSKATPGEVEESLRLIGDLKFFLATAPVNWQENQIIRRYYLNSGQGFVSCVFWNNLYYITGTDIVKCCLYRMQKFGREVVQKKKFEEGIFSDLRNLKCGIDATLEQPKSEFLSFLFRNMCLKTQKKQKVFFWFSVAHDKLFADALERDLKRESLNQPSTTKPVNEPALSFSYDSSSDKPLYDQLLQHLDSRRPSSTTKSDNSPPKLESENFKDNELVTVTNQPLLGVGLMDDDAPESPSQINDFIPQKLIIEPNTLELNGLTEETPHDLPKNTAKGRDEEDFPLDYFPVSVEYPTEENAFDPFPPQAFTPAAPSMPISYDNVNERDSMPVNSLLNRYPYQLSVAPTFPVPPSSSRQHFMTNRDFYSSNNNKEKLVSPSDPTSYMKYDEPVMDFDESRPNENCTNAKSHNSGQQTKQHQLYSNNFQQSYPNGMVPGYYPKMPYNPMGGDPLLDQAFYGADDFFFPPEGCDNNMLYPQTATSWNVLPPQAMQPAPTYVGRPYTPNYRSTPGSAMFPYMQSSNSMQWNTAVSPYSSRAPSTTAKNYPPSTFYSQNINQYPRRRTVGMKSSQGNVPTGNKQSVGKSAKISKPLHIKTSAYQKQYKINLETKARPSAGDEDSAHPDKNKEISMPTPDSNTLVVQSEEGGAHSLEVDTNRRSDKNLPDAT

Sequence	PBM E-score
CGTCGCTC	-0.115
CAAACACC	0.121
CTTAATAC	0.207
CTGTGAAG	0.00467
AAAATTGT	0.225
GCAGAGGC	-0.185
TAACGCGA	0.0877
CCGTCGCA	0.176
GTTTTTAA	0.261
ATATCATC	0.141
ACGGGTCT	-0.211
CCCTGTTA	0.279
ACAATATA	0.271
ATGGATTC	0.186
ACGTAGCG	-0.0127
GAGGTAAC	0.0397
CGTTTTGC	0.197
CTCGACTA	0.0414
AATACAAT	0.0948
AAACGGCG	0.149
CTCGCGAC	0.0527
CTTGACCC	-0.129

Sequence	PBM E-score
CAGAAAAG	0.186
AACAGTAT	0.108
AATGTTTA	0.174
AGGGAGGG	0.305
TGCCTGAA	-0.0642
TTTGAAAA	0.309
CGGCTGAA	-0.0336
CATTAAAC	0.191
AAATCTGA	0.266
TTATGCAA	0.0901
CGGATGAG	-0.11
AACTTTAG	0.0874
GATGAGTA	0.0183
AGTTCAAA	0.138
AGAGTAGA	-0.0237
ACCCCGCC	0.41
ATTTGAAC	0.123
TAATTAGA	0.161
AATGAAAT	0.231
AGGAGGGC	-0.081
GAATAATA	0.286
GCGTAACA	-0.0008

Sequence	PBM E-score
AAGAAAAG	0.302
AGATGGCT	-0.0505
CCTTTTTA	0.051
AATTTACC	0.137
ACTGAAAC	0.477
AACATAAC	0.0575
TCCATAAA	0.11
GTCACTAA	0.0793
GAGTATCC	-0.127
ACCTTGGA	-0.197
GTTTTACA	0.296
TATTAAAA	0.341
AATCGCCG	-0.0024
CACTATTC	0.0168
AGCGCGGC	0.0144
CACCTAAC	0.0515
TTATCAAA	0.274
AGTTTTGG	0.104
AAAACACT	0.215
AAAGCGGC	0.054
CGTTACAC	0.122
GGGTTCAC	-0.0147

Sequence	PBM E-score
TCTCTCAA	0.0783
GGTTGAAA	0.292
AACGTCAG	-0.155
CCGCGGCC	0.174
GCCCCTCC	0.445
GTAGAAAC	0.0517
TACCTAAA	0.138
CACGTGGG	-0.129
CTAACGCA	-0.0702
CCCTAGTA	0.0343
CAGACCCG	0.0234
CGCGGGAC	0.012
CTAAAAAA	0.278
CGAGTCAC	-0.0334
CGGGCGTA	-0.0442
ATCTATGC	-0.0236
AAGGTGAG	0.00195
ATTATGAA	0.265
AAATATAA	0.224
AAATTTGC	0.0182
ACGCAGGG	-0.0649
